Source: PubChem
A549 tox-1 – A549 cytotoxicity, counter-screen for Nrf2 inhibitors. A549 ARE-Fluc cells, CellTiter-Fluor viability, 18-24 h. Potency, µM (top dose mostly 46 µM), usual class: inhibitors. 390,000 compounds, 0.16% hits. AID 504648
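A549 ARE-Fluc cells in 5% FBS OPTI-MEM, 5000 cells/well, rested 2 h then exposed to compounds in concentration-response for 18-24 h at 37 °C. Viability by CellTiter-Fluor fluorescence (Ex 405/Em 525) after 30 min; luciferase luminescence (BugLite, 15 min, RT) read afterwards.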
IL-2 act – activates IL-2 in a cell-based reporter assay; 360,000 compounds, 0.065% hits; activation, % (series mostly up to about 46 µM); IL-2 activation reporter assay, cell-based qHTS; stimulated with anti-CD3/CD4/CD28 beads; in transgenic mouse T cells; in the data active means activation above about 50%; inconclusive means mostly about 30% to 49%
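Using fluorescent plate cytometry, EGFP and DsRed are detected in transgenic mouse T cells stimulated 18 h at 37 degrees C with antibody-coated beads after 60 min compound pretreatment.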
Nrf2 activator – Nrf2 pathway activation; AREc32 ARE-luciferase reporter (MCF7-derived line), luminescence, 24 h; Potency, µM (titrated, usually from 46.1 µM), most hits filed as activators; 410,000 compounds, 0.31% hits; further: nearly all actives have a fitted effect of over 65% in size
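AREc32_Fluc, 1000 cells/well, OPTI-MEM + 5% FBS, o/n 37 deg C 5% CO2; 23 nL cpd by pin tool, 24 hr; Steady-Glo 30 min RT, luminescence.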
p53 reactivator – re-activators of mutant p53; AID 504706; H1299 p53-A138V BP100-luciferase reporter, luminescence, 24 h; Potency, µM (highest dose often 92.2 µM), hits mostly activators; 320,000 compounds, 0.063% hits; further: nearly all actives have a fitted effect of over 45% in size
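p53-null H1299 cells stably carrying temperature-sensitive p53-A138V and a BP100-luciferase reporter were pinned with compounds (4-point, 1:5 series) and held 24 hrs at 37 deg C. Luminescence was read 10 min after detection reagent.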
Nrf2 inh – Nrf2 pathway inhibition. A549 ARE-Fluc reporter, luciferase luminescence, 18-24 h. 360,000 compounds, 2.1% hits. Potency, µM (highest dose often 46 µM), most hits filed as inhibitors; further: nearly all actives have a fitted effect of over 60% in size
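Reporter: ARE-Fluc in A549. Exposure: 18-24 h, 37 °C, 5% CO2, 5% FBS OPTI-MEM. Readouts: fluorescent cytotoxicity (CellTiter-Fluor), then luminescent Nrf2 signal after BugLite.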
BRCA1 expr up – activators of BRCA1 expression; MCF7-BRCA1-FFLuc reporter, luminescence, 48 h; response scale: scaled: vehicle 0%, 10 µM genistein 100%; Potency, µM (doses to about 46.1 µM), hits mostly activators; 380,000 compounds, 1.1% hits; AID 624202; further: nearly all actives have a fitted effect of over 80% in size
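Cells: MCF7-BRCA1-FFLuc, 2000/well. Exposure: 48 h, 37 °C, 5% CO2. Read: luminescence, 15 min post-substrate. Controls: genistein 10 microM (maximal activation), DMSO (neutral).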
FLuc enzyme inh – blocks purified firefly luciferase in Nrf2 counterscreen | shares compounds with Nrf2 inh | purified firefly luciferase, luminescence inhibition | Potency, µM (doses to about 57.5 µM), actives largely listed as inhibitors | 1,400 compounds, 4% hits; further: nearly all actives have a fitted effect of over 65% in size
Target sequence (P08659 whole entry, looked up): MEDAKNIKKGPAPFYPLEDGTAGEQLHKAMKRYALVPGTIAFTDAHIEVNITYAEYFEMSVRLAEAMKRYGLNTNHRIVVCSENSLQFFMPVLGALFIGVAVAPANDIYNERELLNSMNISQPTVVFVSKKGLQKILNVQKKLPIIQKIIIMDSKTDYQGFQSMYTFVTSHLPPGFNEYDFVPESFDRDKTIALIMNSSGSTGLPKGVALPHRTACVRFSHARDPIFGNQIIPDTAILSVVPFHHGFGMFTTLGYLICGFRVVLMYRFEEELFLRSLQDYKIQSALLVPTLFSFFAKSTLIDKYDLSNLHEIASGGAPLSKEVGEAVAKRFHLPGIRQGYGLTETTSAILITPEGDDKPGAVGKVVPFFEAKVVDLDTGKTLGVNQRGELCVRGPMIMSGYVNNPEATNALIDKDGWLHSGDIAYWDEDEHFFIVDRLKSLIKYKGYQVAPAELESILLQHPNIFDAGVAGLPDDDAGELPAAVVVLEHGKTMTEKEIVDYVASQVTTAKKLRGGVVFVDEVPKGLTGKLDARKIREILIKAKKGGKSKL
A549 tox-2 – counter-screen for Nrf2 inhibitors: cytotoxicity in A549 ARE cells | 1,400 compounds, 2% hits | shares compounds with Nrf2 inh | A549 ARE-Fluc cells, cytotoxicity counterscreen | Potency, µM (series often up to 46.1 µM), hits mostly inhibitors;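 further: cells exposed to compounds for 18 to 24 hours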
ARE-Fluc inh – reduces Nrf2 ARE reporter signal in A549 cells; A549 ARE-firefly luciferase reporter, luminescence; shares compounds with Nrf2 inh; AID 720524; Potency, µM (series often up to 46.1 µM), usual class: inhibitors; 1,400 compounds, 74% hits; further: nearly all actives have a fitted effect of over 65% in size
Each line names hits and unclear results; the compound was inactive in the other large screens (follow-up assays come after a bar, where shown). Only some compounds are listed: those with a hit (about 3.2% of all), similar ones and a draw of the others. Unless noted, the call rests on the fitted dose curve; in most records, active means well fitted curve in the direction sought with a large enough effect; inconclusive means small, poorly fitted or top-dose-only effect, or another doubt; inactive means no such curve, though single readings can be large; an effect the other way counts as inactive or inconclusive.

CCCCN1/C(=C/c2ccc3ccccc3[n+]2CC)Sc2ccccc21	A549 tox-1 inconclusive, IL-2 act inconclusive, Nrf2 inh inconclusive
O=C(Cn1c(-c2cccs2)cc2cc(F)ccc21)NCCc1ccc(Cl)cc1	none (no result: IL-2 act, p53 reactivator)
COC(=O)C12OCC34C(CC5C(C)=C(O)C(=O)CC5(C)C3C(O)C1O)OC(=O)C(OC(=O)C=C(C)C)C24 (centres undefined)	A549 tox-1 inconclusive, Nrf2 inh 0.016µM, BRCA1 expr up inconclusive (no result: p53 reactivator) | FLuc enzyme inh inactive | A549 tox-2 inconclusive | ARE-Fluc inh 0.012µM
Cc1cc(C)cc(NS(=O)(=O)c2ccc3[nH]cc(C(=O)NCc4ccccc4Cl)c(=O)c3c2)c1	none (no result: IL-2 act, p53 reactivator, Nrf2 inh, BRCA1 expr up)
CCC(C)C(=O)Nc1nc2ccc(S(C)(=O)=O)cc2s1 (centres undefined)	Nrf2 inh inconclusive
Cc1cc(NC(=O)c2sc(Nc3ccc(F)c(Cl)c3)nc2N)no1	Nrf2 inh inconclusive
COc1ccc(N2CCN(c3ncnc4c3[nH]c3ccccc34)CC2)cc1	Nrf2 inh 5.8µM (no result: p53 reactivator) | FLuc enzyme inh inactive | A549 tox-2 inactive | ARE-Fluc inh 2.9µM
CC(=O)c1ccc(N2CCN(S(=O)(=O)c3ccc4c(c3)CC(C)N4C(=O)C3CC3)CC2)cc1 (centres undefined)	Nrf2 inh 5.8µM | FLuc enzyme inh inactive | A549 tox-2 inactive | ARE-Fluc inh 3.7µM
CC(C(=O)Nc1ccc(O)cc1)c1cccc(C(=O)c2ccccc2)c1 (centres undefined)	Nrf2 inh 9.2µM | FLuc enzyme inh inactive | A549 tox-2 inactive | ARE-Fluc inh inconclusive
COCCCn1c(=O)c2sccc2n2c(CCCC(=O)NC3CCC(C)CC3)nnc12 (centres undefined)	none (no result: IL-2 act, p53 reactivator, BRCA1 expr up)
Cc1ccccc1C(=O)N1CCc2cc(-c3nc(NC(=O)Cc4ccc5c(c4)OCO5)sc3C)ccc21	Nrf2 inh 4.6µM | FLuc enzyme inh inactive | A549 tox-2 inactive | ARE-Fluc inh 5.8µM
CC(=O)c1sc2c(c1OC(=O)c1ccc(Cl)cc1Cl)c(=O)n(-c1ccccc1)c(=S)n2-c1ccccc1	A549 tox-1 inconclusive, Nrf2 inh 3.3µM | FLuc enzyme inh inactive | A549 tox-2 inconclusive
CCn1ccc2cc(S(=O)(=O)N3CCCN(C(=O)NCCOC)CC3)ccc21	none (no result: IL-2 act, p53 reactivator, Nrf2 inh)
Cc1cc2c(s1)c1cnn(Cc3c(F)ccc(Cl)c3F)c(=O)c1n2C	none (no result: IL-2 act, Nrf2 activator, p53 reactivator, BRCA1 expr up)
Cc1cc[n+](CCC2CCCCC2)c2ccccc12	none (no result: A549 tox-1, IL-2 act, Nrf2 activator, p53 reactivator, Nrf2 inh, BRCA1 expr up) | FLuc enzyme inh inactive | A549 tox-2 inactive | ARE-Fluc inh inconclusive
CC(C)(C)c1ccc(-c2noc(CCC(N)=O)n2)cc1	Nrf2 inh 0.13µM, BRCA1 expr up inconclusive | FLuc enzyme inh 3µM | A549 tox-2 inactive | ARE-Fluc inh 0.16µM
Cc1noc(CN(C)c2ncnc3ccc(-c4ccc5c(c4)OCO5)cc23)n1	none (no result: IL-2 act, Nrf2 activator, p53 reactivator, BRCA1 expr up)
CN(c1ccccc1)S(=O)(=O)c1ccc(Cl)c(C(=O)Nc2ccncc2)c1	Nrf2 inh 8.2µM | FLuc enzyme inh inactive | A549 tox-2 inactive | ARE-Fluc inh inconclusive
CCCCCCC[n+]1ccc(C)c2ccccc21	none (not shown: A549 tox-1, IL-2 act, Nrf2 activator, p53 reactivator, Nrf2 inh, BRCA1 expr up) | FLuc enzyme inh inactive | A549 tox-2 inactive
CCOC(=O)c1cc(OC(=O)c2ccc(C)cc2)n(-c2ccccc2)n1	none (no result: IL-2 act, p53 reactivator)
Cc1cccc(Nc2nc(-c3c(C)nc4ccccn34)cs2)c1	Nrf2 inh 9.2µM | FLuc enzyme inh inactive | A549 tox-2 inactive | ARE-Fluc inh 6.5µM
